Experimental data: paper PMC5540273 (PLoS ONE, 2017)

test system: NEK9; conditions: concentration: 1 μM,replicates: in singlicate; n = 1
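Note: KINOMEscan kinase panel screen.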

Compound	%Inh [%]
O=C(NCCNc1ccnc(NCc2ccc(F)cc2)n1)c1cc2ccccc2s1 [GSK1379944]	0
Cl.Cl.NC[C@H](CC1CCCCC1)NC(=O)c1cc(Br)c(-c2ccnc3[nH]ccc23)s1 [GSK1581427]	1
Cc1ccc2c(-c3ccncc3)c(-c3ccc(F)cc3)nn2c1.Cl [GW461484]	0
CC(C)N1C(=O)Cc2cc(Nc3ncc(C(F)(F)F)c(NCc4cccc(S(C)(=O)=O)c4)n3)ccc21	2
CN(C)CC(O)COc1ccc(Nc2nccc(-c3cnn4nc(N5CCOCC5)ccc34)n2)cc1 (stereo not drawn) [GW767488]	55
COc1ccc(C[C@@H](CN)NC(=O)c2cc(Br)c(-c3ccnc4[nH]ccc34)s2)cc1.Cl.Cl [GSK1389063]	0
C[C@@H](Oc1cc(-c2cnn(C3CCNCC3)c2)cnc1N)c1c(Cl)ccc(F)c1Cl	26
CCN(CC)CCCCNc1ncc2cc(-c3c(Cl)cccc3Cl)c(NC(=O)NC(C)(C)C)nc2n1	0
C[C@H]1Oc2cc(cnc2N)-c2c(nn(C)c2C#N)CN(C)C(=O)c2ccc(F)cc21	3
CCN(CC)CCOc1ccc(Nc2ncc3cc(-c4c(Cl)cccc4Cl)c(=O)n(C)c3n2)cc1 [SB-601273]	20
Cl.Cl.NC[C@H](Cc1ccc(C(F)(F)F)cc1)NC(=O)c1cc(Br)c(-c2ccnc3[nH]ccc23)s1 [GSK1487252]	3
C[C@@H]1CCN(C(=O)CC#N)C[C@@H]1N(C)c1ncnc2[nH]ccc12	0
Cc1n[nH]c2ccc(-c3cc(OC[C@@H](N)Cc4ccccc4)cnc3-c3ccoc3)cc12.O=C(O)C(F)(F)F.O=C(O)C(F)(F)F [GSK507358]	30
CN(C)CCOc1ccc(-c2cc(-c3c[nH]nc3-c3ccccn3)ccn2)cc1 [GW835314]	11
CCn1c(-c2nonc2N)nc2c(C#CC(C)(C)O)nc(OCCN)cc21.Cl.Cl [GSK902056]	0
Nc1nc(Nc2ccccc2)cc(-c2ccc3c(N)n[nH]c3c2)n1 [GSK2225749]	11
Cc1ccc(-n2nc(C(C)(C)C)cc2NC(=O)Nc2ccc(OCCN3CCOCC3)c3ccccc23)cc1 [GW839464]	0
Cc1cc(C(=O)Nc2ccc(Oc3ccc4nc(NC(=O)C5CC5)cn4n3)cc2)nn1-c1ccccc1	0
O=C(NCCCN1CCOC1=O)c1cnc(NCc2cc(Cl)ccc2Cl)nc1NC1CCCC1	0
CC(C)Nc1cc(-c2ccc3c(N)n[nH]c3c2)nc(N)n1 [GSK2221681]	1
CNC(=O)c1ccccc1Sc1ccc2c(/C=C/c3ccccn3)n[nH]c2c1	1
NC(=O)c1cc(-c2ccccc2)cc2c(C3CCNCC3)c[nH]c12 [GSK301362]	21
Cl.Cl.Nc1nc(-c2ccc3c(N)n[nH]c3c2)cc(N2CCCC(NC(=O)c3ccccc3)C2)n1 (stereo not drawn) [GSK2286775]	6
Cl.Oc1cc(-c2nc(-c3ccccc3)[nH]c2-c2ccncc2)ccc1Cl [SB-386023]	0
Cc1cc2cn[nH]c2cc1-c1cccc2c(N)c(C(N)=O)nnc12	15
Cc1occc1-c1nc(N)c(OC[C@@H](N)Cc2c[nH]c3ccccc23)cc1-c1cc2c(C)n[nH]c2cn1 [GSK1660450]	67
C=CC(=O)Nc1cc2c(Nc3ccc(F)c(Cl)c3)ncnc2cc1OCCCN1CCOCC1 [GW781483]	22
